In PubChem BioAssay (NCI) one finds growth data, which are given here for 40 molecules.

Several values for one entry are separate records, joined by “and”; a condition that tells them apart may be missing. Equal values may be shown once. The panel holds about 83,000 compounds, 20% with a hit somewhere; the sample as a whole holds those more often.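 Negative percent growth values reflect cell death: -40 means 40% of the cells present at the start died, and -100 means all died.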 Unmarked numbers belong to inactive results. Activity calls are given as the source filed them. The calls were made as follows: active = growth percent below 10; inactive = the rest.

In this assay the test system is MDA-MB-468 breast. As to the kind of experiment: NCI-60 one-dose screen, 48 h (100 = growth as untreated, 0 = no growth, -100 = all killed). The note with it: 10 µM unless noted.
Regarding `CCCCCCCCN(CCCCCCCC)CC(O)c1ccc(Cl)c(C)c1Cl` (stereo not given), the growth is 105%.
As for `C/C(=N/N=C(N)N)c1ccc(N)cc1`, the figure is 75.5%; as for `Cc1ccc(=O)n(-c2ccc(Br)cc2F)c1`, 102%; as for `CCC1(/C=N/NC(N)=S)NC(=O)NC1=O` (stereo not given), 106%.
Next, `O=C(Nc1ccc(NCCN2CCOCC2)nc1)c1ccc([N+](=O)[O-])cc1`: 104%; `CC(=O)OCC1OC(OC(C)=O)C(OC(C)=O)C(OC(C)=O)C1OC(C)=O` (stereo not given): 95.5% and 108%; `CN(C)C(=O)c1ccccc1-n1cnc2ccccc2c1=O`: 100%.
As for `C#CCNc1nc(NCCNC(=O)CCl)nc(N(C)CCCCc2ccccc2)n1`, the figure is 86%; as for `COC1=CC(c2ccc[nH]2)=N/C1=C\c1[nH]c(C)c(CCCn2cc(CCCCCCCCC[C@@H]3Cc4cc(O)ccc4C4CC[C@]5(C)[C@@H](O)CC[C@H]5C43)nn2)c1C` (stereo not given in full), 30.1%.
In the case of `O=c1cc(Cl)[nH]c(=O)[nH]1`, the growth was 101%.
As for `CNC(=S)N/N=C/CSC/C=N/NC(=S)NC`, the figure is 66.8%.
In the case of `O=C(c1cc(-c2ccc(Cl)cc2)nc2ccccc12)N1N=C(c2ccccc2)CC1c1cc(-c2ccccc2)nn1-c1ccccc1` (stereo not given), the growth was 89.6%.
As for `COc1cc(-c2cc(-c3nc4ccccc4[nH]3)[nH]n2)cc(OC)c1OC`, the figure is 14.7%; as for `O=C(CSc1nnc(-c2ccc(Cl)cc2)n1-c1ccccc1)Nc1ccccc1Cl`, 78.5%.
On to `COc1cc(C2C(C#N)=C(N)Oc3cc4c(cc32)OCO4)cc2c1OCO2` (stereo not given), for which the growth is -8.15% (active).
Next, `COc1cccc(NC(=O)c2sc3nc(C)c(C(=O)c4ccccc4)cc3c2N)c1`: 62.1%; `COc1ccc(C2=C(Nc3ccc(C(=O)Nc4ccccc4)cc3)C(=O)N(C)C2=O)cc1`: 88.1%.
Next, `NC1=C(Cl)C(=O)c2ccccc2C1=O`: 36.5%; `O=S(=O)(NCCCNc1nccc(-n2cnc3ccccc32)n1)c1ccc(C(F)(F)F)cc1`: 76.2%.
As for `C=C1C(=O)O[C@H]2[C@H]1CC/C(COC(=O)CCCc1c[nH]c3ccccc13)=C\CC[C@@]1(C)O[C@@H]21`, the figure is 23.1%.
Take `S=C(Sc1ccc(Cl)cc1)Sc1ccc(Cl)cc1`: the growth was -37.6% (active).
Next, `C#Cc1cccc(NC(=O)Nc2cccc(NC(=O)CCl)c2)c1`: -43.5% [8.25 µM] (active); `COc1ccc(-c2cnc(NC(=O)CCCCCCNC(=O)C(O)(O)C(F)(F)F)s2)cc1`: -33.6% (active); `CCCCCCNC(=O)Oc1ccc(/C(=C(/CC)Cc2ccccc2)c2ccc(OCCN(CC)CC)cc2)cc1`: 64.4%.
As for `CC(=O)O[C@]1(C(C)=O)CCC2C3C[C@H](C)C4=CC(=O)CC[C@]4(C)C3CC[C@@]21C` (stereo not given in full), the figure is 86.4%; as for `COC(=O)c1sc(-c2ccc(C)cc2)cc1O`, 99.5%.
As for `O=c1oc2ccc(Br)cc2c(=O)n1-c1ccc(Cl)cc1F`, the figure is -1.24% (active); as for `COc1ccccc1-c1nc2ccc3[nH]ncc3c2c2c1CCCC2`, 47.4%.
With `COc1cc(CNC(=O)CCCC/C=C/C(C)C)ccc1OCc1cn(-c2ccc(C(F)(F)F)cc2)nn1`, the growth is 84.8%.
As for `CCC1N=C(N)N=C(N)N1c1ccc(Cl)cc1` (stereo not given), the figure is 80.6%; as for `Cc1ccc(C2=Nn3c(nnc3-c3ccccc3)SC2)cc1`, 25.1%; as for `Cc1ccc2c(n1)C(=O)C(Cl)=C(Nc1ccccc1C(=O)OC(C)(C)C)C2=O`, -76.5% (active).
Next, `CCOc1cc2ncc(C#N)c(Nc3ccc(F)c(Cl)c3)c2cc1NC(=O)/C=C/CN(C)C`: -43.9% (active).
As for `CC(=O)O[C@H]1CC[C@@]2(C)C(=CC[C@@H]3[C@@H]2CC[C@]2(C)C(c4cccnc4)=CC[C@@H]32)C1`, the figure is 26.5%; as for `Brc1ccc(Nc2csc(-c3ccccn3)n2)cc1`, 97.5%.
As to `CC(=O)CC/C=C(\C)[C@H](O)[C@H](C)C(=O)O[C@H]1C[C@H](C)C=C2C=C[C@@]3(C)O[C@@H](O)CC(=O)[C@]3(C)[C@H]21`, the growth is -65.4% (active).
Turning to `O=c1oc2ccc(Cl)cc2c(=O)n1-c1ccc(F)cc1F`, the growth is -4.5% (active).
`O=c1[nH]c(-c2ccncc2)nc2sc3c(c12)CCCCCC3`: the growth is 99.2%.
As for `O=C(NN1C(=O)CSC1c1ccc(Cl)cc1)c1cccnc1` (stereo not given), the figure is 115%.
As for `N#CC1(O)CCCCC1`, the figure is 108%.
